In the supplement of paper PMC6555819:

Tests used:
Assay in all cases: PBM binding z-score (relative to random genomic background probes); higher = stronger binding; sequences stand for … in GC…GCGATTGACAGCGTAGAATGAAGG
[1] = test system: FXR:RXRa (NR concentration 270 nM, RXRa partner concentration 90 nM)
Summary of the method: (§1)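 Ligand-free nuclear receptor dimers were bound for 1 h to custom Agilent 4×180K protein-binding microarrays. Detection used antibodies against each partner (one per run). Binding z-scores rest on regression-normalized fluorescence, with random background probes as the reference.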

[2] = test system: LXRa:RXRa (NR concentration 270 nM, RXRa partner concentration 90 nM)
Summary of the method: as §1

[3] = test system: LXRa homodimer (NR concentration 270 nM)
Summary of the method: as §1

[4] = test system: LXRb:RXRa (NR concentration 270 nM, RXRa partner concentration 90 nM)
Summary of the method: as §1

[5] = test system: LXRb homodimer (NR concentration 270 nM)
Summary of the method: as §1

[6] = test system: PPARa:RXRa (NR concentration 270 nM, RXRa partner concentration 90 nM)
Summary of the method: as §1

[7] = test system: PPARg:RXRa (NR concentration 180 nM, RXRa partner concentration 90 nM)
Summary of the method: as §1

[8] = test system: PPARg:RXRa 270nM:90nM, anti-RXR (NR concentration 270 nM, RXRa partner concentration 90 nM)
Summary of the method: as §1

[9] = test system: PPARg:RXRa 30nM:10nM, anti-RXR (NR concentration 30 nM, RXRa partner concentration 10 nM)
Summary of the method: as §1

[10] = test system: PPARg:RXRa 90nM:30nM, anti-RXR (NR concentration 90 nM, RXRa partner concentration 30 nM)
Summary of the method: as §1

Sequence | PBM binding z-score [1] | PBM binding z-score [2] | PBM binding z-score [3] | PBM binding z-score [4] | PBM binding z-score [5] | PBM binding z-score [6] | PBM binding z-score [7] | PBM binding z-score [8] | PBM binding z-score [9] | PBM binding z-score [10]
TCTCGGAGGACACGAAGGTCACAGCTTTCCAGAG | 2.69 | 2.82 | 1.52 | 2.65 | -0.279 | 3.64 | 1.64 | 3.1 | 2.74 | 2.74
GCGACTGGGGCAAAGCAGGTTTCCATAAGGTTGG | -0.319 | -0.518 | -0.852 | -0.284 | -0.53 | 0.542 | 0.609 | 0.674 | -0.401 | 0.205
TTACCACGGTGAGCTGAGGTCGTTGATCCAACTC | 0.647 | 0.233 | -0.365 | 0.375 | -1 | 0.798 | -0.279 | 0.206 | -0.397 | -0.177
TCCTATAGGTAAATGCTAGGTGAAAGTCCGATCT | 0.02 | 0.489 | -0.157 | 0.379 | -0.293 | 1.16 | 0.318 | 1.7 | 2.99 | 2.19
ACAATGAGGTTACCAAAGATCAGGGAAACGCTTG | 1.97 | 6.4 | 0.286 | 3.25 | 0.572 | 3.26 | 2.36 | 2.11 | 0.698 | 1.61
TGACCAAGGTGAAAGGTCGTTGATGCACGCCTTG | 3.6 | 2.98 | 0.293 | 2.62 | -0.814 | 5.24 | 8.5 | 7.41 | 6.27 | 7.51
CCTGCTGGGCCAAAGGTCATTGATTCCAATGCTC | 5.24 | 5.14 | 3.92 | 4.66 | 0.872 | 5.78 | 9.98 | 8.99 | 8.27 | 9.45
GCGACTGCGGCAAAGCAGGTTACCATAAGGTTGG | -0.436 | -0.494 | -0.713 | -0.429 | -1.51 | 0.0395 | 0.3 | -0.534 | -0.785 | -0.92
GGAACGAGGGCAAGTTGATAGCTGAGTTTGATGG | 0.775 | 0.137 | -0.459 | 0.185 | -0.455 | 1.59 | 0.992 | 1.03 | 0.138 | 0.467
CCTAGTTGGTCAAGGTCACTCACGCTATAGGTAC | 3.8 | 3.42 | 1.94 | 3.17 | 0.615 | 3.67 | 2.44 | 3.08 | 0.743 | 2.05
ACTAGCAGGCTAAGGGTCACTCAAGATTAGTCCG | 2.37 | 2.99 | -0.0624 | 2.72 | -0.651 | 4.35 | 6.55 | 6.82 | 6.03 | 7.57
TCATATAGGCAAAGGTGAAAGTCGAACGATATGA | 0.772 | 1.05 | -0.253 | 1.07 | -0.302 | 2.98 | 3.35 | 4.39 | 3.88 | 4.56
CCTACTGGGCCATTCAGAGGTCGTTGATCATATG | 0.36 | 0.813 | 0.735 | 0.964 | -0.712 | 1.97 | 0.916 | 1.26 | -0.074 | 0.672
ATCTGTAGGTAAAGTTCAGTGAAAGATCGATAGA | 0.691 | 1.44 | 1.19 | 1.01 | 0.396 | 2.28 | 3.37 | 4.2 | 2.41 | 3.78
TTACCAAGGTGATAGGTCGTTGATGCACGCCTTG | 0.534 | 0.702 | -0.126 | 0.514 | -0.482 | 2.84 | 4.06 | 5.47 | 3.82 | 5.61
CCAGACCGGTGAAAGGTAACTCAGTCTGGTACGC | -0.0585 | 0.0819 | -0.526 | 0.182 | -0.601 | 2.13 | 2.61 | 4.02 | 1.71 | 3.56
ACCGAAAGGTCGAGGTGAGTATAGAGAAAGGGAA | 4.42 | 3.23 | -0.000757 | 2.69 | 0.235 | 4.71 | 3.28 | 3.78 | 1.22 | 2.51
ATCTCTAGGTCACCAAGTTCAGTGAATGCCGAAC | 4.67 | 5.17 | 4.93 | 3.52 | 2.23 | 4.74 | 7.04 | 6.1 | 3.59 | 5.18
ATATGTAGGTTATCGGGTCATTTAGTTTGCGCAT | 3.57 | 3.18 | 2.41 | 3.28 | 1.19 | 4.9 | 7.59 | 6.1 | 3.69 | 5.91
CCTGCTAGGTCAATGGTAAGCTAAAGCAGCTCGC | 2.96 | 2.11 | -0.107 | 1.19 | -0.205 | 2.84 | 2.52 | 2.98 | 0.395 | 2.09
ACTAGCAGGCCAATGGTCACTCAAGATTAGTCCG | -0.525 | -0.42 | -0.46 | -0.417 | -0.678 | 0.789 | 2.17 | 3.26 | 0.959 | 2.79
TGAATGATGTTATAAGATCAGGGAACGTTGCAAA | -0.318 | -0.353 | -0.0281 | -0.083 | 0.0619 | 0.0376 | 0.37 | -0.0772 | 0.598 | 0.592
ATCTCTATGTAAGACTCAGTTCAGTGAAGAACGC | -0.0618 | 0.138 | 0.304 | -0.0643 | 0.391 | -0.231 | 0.076 | -0.0831 | -0.162 | -0.281
